{"source": "PubChem BioAssay (Tox21)", "note": "Results filed as inconclusive are left out. Unmarked numbers belong to inactive results. The source made the active and inactive calls. Unless noted, the call rests on the fitted dose curve. On the % scale 0 is the no-effect control and ±100 the full control effect.", "data": [{"biological_target": "Peroxisome proliferator-activated receptor delta (Homo sapiens) (UniProt Q03181)", "sequence (Q03181 whole entry, looked up)": "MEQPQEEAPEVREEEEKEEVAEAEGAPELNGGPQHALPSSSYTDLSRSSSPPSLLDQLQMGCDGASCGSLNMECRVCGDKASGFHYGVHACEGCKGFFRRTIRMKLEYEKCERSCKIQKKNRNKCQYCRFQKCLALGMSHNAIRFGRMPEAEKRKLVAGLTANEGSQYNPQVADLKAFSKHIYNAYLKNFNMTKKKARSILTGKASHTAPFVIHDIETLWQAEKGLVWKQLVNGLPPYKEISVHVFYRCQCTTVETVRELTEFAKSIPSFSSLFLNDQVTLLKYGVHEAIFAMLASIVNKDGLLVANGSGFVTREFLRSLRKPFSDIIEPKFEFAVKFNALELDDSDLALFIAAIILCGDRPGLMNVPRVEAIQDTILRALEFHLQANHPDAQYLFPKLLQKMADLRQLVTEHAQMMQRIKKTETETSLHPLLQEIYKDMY", "experiment": "qHTS assay to identify small molecule agonists of the peroxisome proliferator-activated receptor delta (PPARd) signaling pathway (AID 743212)", "settings": "HEK293H PPARd-UAS-bla, beta-lactamase FRET ratio, 17 h; series mostly up to 62.6 µM; activation: at the top concentration", "summary_of_the_method": "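Tox21 library screened in GeneBLAzer PPARd UAS-bla HEK293H cells. After compound treatment at 37 C, a FRET-based beta-lactamase substrate was applied for 2 h and fluorescence recorded.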", "values": [{"molecule": "Cn1c(N)c(N=O)c(=O)n(C)c1=O", "activation": "-3.25% [at 81.1 µM]"}, {"molecule": "N[C@H](C(=O)O)c1ccc(O)cc1", "activation": "0.252% [at 29.1 µM]"}, {"molecule": "Nc1ccccc1S(=O)(=O)O", "activation": "-0.671%"}, {"molecule": "COc1c(N2C[C@@H]3CCCN[C@@H]3C2)c(F)cc2c(=O)c(C(=O)O)cn(C3CC3)c12", "activation": "-0.466%"}, {"molecule": "CC(=O)OCC(CCn1cnc2cnc(N)nc21)COC(C)=O", "activation": "-3.69%"}, {"molecule": "CCn1nc(C(=O)O)c(=O)c2cc3c(cc21)OCO3", "activation": "-0.86%"}, {"molecule": "CCC(C)S", "note": "(centres undefined)", "activation": "-4.14% [at 2.7 µM]"}, {"molecule": "CCCCCCOC(=O)CCCCC(=O)OCCCCCC", "activation": "0.233%"}, {"molecule": "CC/C=C\\CCOC(C)=O", "activation": "4.8%"}, {"molecule": "C[C@H]1C[C@@H](O)CC(C)(C)C1", "activation": "-4.35%"}, {"molecule": "O=C1CC2CC1C1CCCC21", "note": "(centres undefined)", "activation": "0%"}, {"molecule": "CCCN(CCC)CCc1cccc2c1CC(=O)N2", "activation": "-2.32%"}, {"molecule": "C=C(C)CS(=O)(=O)O", "activation": "0.357%"}, {"molecule": "NCCCNCCSP(=O)(O)O", "activation": "-0.031% [at 13.2 µM]"}, {"molecule": "CC(=O)OCC(=O)[C@@]1(O)CCC2C3CCC4=CC(=O)CC[C@]4(C)C3[C@@H](O)C[C@@]21C", "note": "(some centres undefined)", "activation": "2.79%"}, {"molecule": "NS(=O)(=O)c1ccc(C(=O)O)cc1", "activation": "1.51%"}, {"molecule": "O=c1cc(CO)occ1O", "activation": "-1.41%"}, {"molecule": "O=c1[nH]c(=O)n([C@H]2C[C@H](O)[C@@H](CO)O2)cc1I", "activation": "-2.45%"}, {"molecule": "CC(C[N+](C)(C)C)OC(N)=O", "note": "(centres undefined)", "activation": "-0.482%"}, {"molecule": "CO[Si](CCCOCC1CO1)(OC)OC", "note": "(centres undefined)", "activation": "1.09%"}, {"molecule": "CN1C(=O)N(C)C(O)C1O", "note": "(centres undefined)", "activation": "-5.93%"}, {"molecule": "CC1=CC(C)C(C=O)CC1", "note": "(centres undefined)", "activation": "-2.9%"}, {"molecule": "O=C(O)c1ccccc1OP(=O)(O)O", "activation": "4.06%"}, {"molecule": "CC(C)NC(=O)NC(C)C", "activation": "-4.02%"}, {"molecule": "CCN(CC)CCNC(=O)c1cc(S(C)(=O)=O)ccc1OC", "activation": "1.24%"}, {"molecule": "Cn1cc(S(C)=O)c(=O)c2ccc(F)cc21", "note": "(centres undefined)", "activation": "1.41%"}, {"molecule": "CC(C)c1cc2c(cc1S(=O)(=O)O)[C@@]1(C)CCC[C@@](C)(C(=O)O)[C@@H]1CC2", "activation": "1.27%"}, {"molecule": "O=c1n(CCO)c(=O)n(CCO)c(=O)n1CCO", "outcome": "inactive"}, {"molecule": "CCC(C)C1CCCCC1=O", "note": "(centres undefined)", "activation": "-5.99%"}, {"molecule": "COC(C)(C)CCCC(C)CC=O", "note": "(centres undefined)", "activation": "2.16%"}]}, {"tested_on": "not listed separately", "experiment": "qHTS assay to identify small molecule antagonists of the peroxisome proliferator-activated receptor delta (PPARd) signaling pathway - cell viability counter screen (AID 743213; active means well fitted cell-killing curve with a large enough effect in the repeat runs; further: nearly all actives have a fitted effect of over 50% in size)", "settings": "PPARd-bla HEK293H viability, CellTiter-Glo luminescence, 17 h; series mostly up to 62 µM; viability change, negative = cytotoxic: at the top concentration", "summary_of_the_method": "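CellTiter-Glo was added to PPARd-bla HEK293H wells following 17 h compound treatment in the presence of 300 nM L165041. Luminescence was recorded after 30 min at room temperature.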", "values": [{"molecule": "Cn1c(N)c(N=O)c(=O)n(C)c1=O", "viability change, negative = cytotoxic": "2.86% [at 80.4 µM]"}, {"molecule": "N[C@H](C(=O)O)c1ccc(O)cc1", "viability change, negative = cytotoxic": "-13% [at 28.9 µM]"}, {"molecule": "Nc1ccccc1S(=O)(=O)O", "viability change, negative = cytotoxic": "7.82%"}, {"molecule": "COc1c(N2C[C@@H]3CCCN[C@@H]3C2)c(F)cc2c(=O)c(C(=O)O)cn(C3CC3)c12", "viability change, negative = cytotoxic": "-5.7%"}, {"molecule": "CCn1nc(C(=O)O)c(=O)c2cc3c(cc21)OCO3", "viability change, negative = cytotoxic": "1.44%"}, {"molecule": "CCC(C)S", "note": "(centres undefined)", "viability change, negative = cytotoxic": "4.88% [at 2.83 µM]"}, {"molecule": "CCCCCCOC(=O)CCCCC(=O)OCCCCCC", "viability change, negative = cytotoxic": "12.5%"}, {"molecule": "CC/C=C\\CCOC(C)=O", "viability change, negative = cytotoxic": "-0.285%"}, {"molecule": "C[C@H]1C[C@@H](O)CC(C)(C)C1", "viability change, negative = cytotoxic": "12.6%"}, {"molecule": "O=C1OC(=O)C2CCCCC12", "note": "(centres undefined)", "viability change, negative = cytotoxic": "-0.878%"}, {"molecule": "O=C1CC2CC1C1CCCC21", "note": "(centres undefined)", "viability change, negative = cytotoxic": "21.5%"}, {"molecule": "C=C(C)CS(=O)(=O)O", "viability change, negative = cytotoxic": "28.5%"}, {"molecule": "Nc1cc(=O)[nH]c(N)n1", "viability change, negative = cytotoxic": "10.3%"}, {"molecule": "NCCCNCCSP(=O)(O)O", "viability change, negative = cytotoxic": "1.09% [at 13.7 µM]"}, {"molecule": "CC(=O)OCC(=O)[C@@]1(O)CCC2C3CCC4=CC(=O)CC[C@]4(C)C3[C@@H](O)C[C@@]21C", "note": "(some centres undefined)", "viability change, negative = cytotoxic": "-6.62%"}, {"molecule": "CCOc1ccc(C(=O)OCCN(CC)CC)cc1", "viability change, negative = cytotoxic": "-36.3%"}, {"molecule": "CC(C[N+](C)(C)C)OC(N)=O", "note": "(centres undefined)", "viability change, negative = cytotoxic": "3.53%"}, {"molecule": "CO[Si](CCCOCC1CO1)(OC)OC", "note": "(centres undefined)", "viability change, negative = cytotoxic": "-15.2%"}, {"molecule": "CN1C(=O)N(C)C(O)C1O", "note": "(centres undefined)", "viability change, negative = cytotoxic": "11.5%"}, {"molecule": "CC1=CC(C)C(C=O)CC1", "note": "(centres undefined)", "viability change, negative = cytotoxic": "3.94%"}, {"molecule": "OCCOc1ccc(OCCO)cc1", "viability change, negative = cytotoxic": "-15.6% [at 80.4 µM]"}, {"molecule": "CC(C)NC(=O)NC(C)C", "viability change, negative = cytotoxic": "5.52%"}, {"molecule": "CCN(CC)CCNC(=O)c1cc(S(C)(=O)=O)ccc1OC", "viability change, negative = cytotoxic": "8.53%"}, {"molecule": "Cn1cc(S(C)=O)c(=O)c2ccc(F)cc21", "note": "(centres undefined)", "viability change, negative = cytotoxic": "7.06%"}, {"molecule": "O=c1n(CCO)c(=O)n(CCO)c(=O)n1CCO", "viability change, negative = cytotoxic": "1.39% [at 80.4 µM]"}, {"molecule": "COC(C)(C)CCCC(C)CC=O", "note": "(centres undefined)", "viability change, negative = cytotoxic": "-2.53%"}]}, {"biological_target": "Peroxisome proliferator-activated receptor delta (Homo sapiens) (UniProt Q03181)", "experiment": "qHTS assay to identify small molecule antagonists of the peroxisome proliferator-activated receptor delta (PPARd) signaling pathway (AID 743215; active means well fitted inhibition curve with a large enough effect in the signal ratio in the repeat runs, not every such curve was filed as active; the % refers to the signal ratio;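 further: cells stimulated with agonist L165041 at 300 nM final during compound exposure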)", "settings": "HEK293H PPARd-UAS-bla, beta-lactamase FRET ratio, antagonist, 17 h; series mostly up to 62 µM; ratio activity, negative = inhibition: at the top concentration", "summary_of_the_method": "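Fluorescence from cleaved LiveBLAzer B/G FRET substrate (2 h, room temperature) reports PPARd-driven beta-lactamase in HEK293H UAS-bla cells. Cells had been treated 17 h at 37 C with compound plus 300 nM final L165041.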", "values": [{"molecule": "Cn1c(N)c(N=O)c(=O)n(C)c1=O", "ratio activity, negative = inhibition": "-11.6% [at 80.4 µM]"}, {"molecule": "N[C@H](C(=O)O)c1ccc(O)cc1", "ratio activity, negative = inhibition": "2.34% [at 28.9 µM]"}, {"molecule": "Nc1ccccc1S(=O)(=O)O", "ratio activity, negative = inhibition": "9.39%"}, {"molecule": "COc1c(N2C[C@@H]3CCCN[C@@H]3C2)c(F)cc2c(=O)c(C(=O)O)cn(C3CC3)c12", "ratio activity, negative = inhibition": "-0.0198%"}, {"molecule": "CC(=O)OCC(CCn1cnc2cnc(N)nc21)COC(C)=O", "ratio activity, negative = inhibition": "11.2%"}, {"molecule": "CCn1nc(C(=O)O)c(=O)c2cc3c(cc21)OCO3", "ratio activity, negative = inhibition": "-0.434%"}, {"molecule": "CCC(C)S", "note": "(centres undefined)", "ratio activity, negative = inhibition": "5.9% [at 2.83 µM]"}, {"molecule": "CCCCCCOC(=O)CCCCC(=O)OCCCCCC", "ratio activity, negative = inhibition": "-2.89%"}, {"molecule": "CC/C=C\\CCOC(C)=O", "ratio activity, negative = inhibition": "-7.08%"}, {"molecule": "C[C@H]1C[C@@H](O)CC(C)(C)C1", "ratio activity, negative = inhibition": "15.5%"}, {"molecule": "O=C1CC2CC1C1CCCC21", "note": "(centres undefined)", "ratio activity, negative = inhibition": "13.2%"}, {"molecule": "CCCN(CCC)CCc1cccc2c1CC(=O)N2", "ratio activity, negative = inhibition": "3.67%"}, {"molecule": "C=C(C)CS(=O)(=O)O", "ratio activity, negative = inhibition": "-1.05%"}, {"molecule": "NCCCNCCSP(=O)(O)O", "ratio activity, negative = inhibition": "-0.162% [at 13.7 µM]"}, {"molecule": "CC(=O)OCC(=O)[C@@]1(O)CCC2C3CCC4=CC(=O)CC[C@]4(C)C3[C@@H](O)C[C@@]21C", "note": "(some centres undefined)", "ratio activity, negative = inhibition": "-7.01%"}, {"molecule": "NS(=O)(=O)c1ccc(C(=O)O)cc1", "ratio activity, negative = inhibition": "0.44%"}, {"molecule": "O=c1cc(CO)occ1O", "ratio activity, negative = inhibition": "-3.68%"}, {"molecule": "O=c1[nH]c(=O)n([C@H]2C[C@H](O)[C@@H](CO)O2)cc1I", "ratio activity, negative = inhibition": "8.55%"}, {"molecule": "CC(C[N+](C)(C)C)OC(N)=O", "note": "(centres undefined)", "ratio activity, negative = inhibition": "0%"}, {"molecule": "CO[Si](CCCOCC1CO1)(OC)OC", "note": "(centres undefined)", "Potency": "inactive"}, {"molecule": "CN1C(=O)N(C)C(O)C1O", "note": "(centres undefined)", "ratio activity, negative = inhibition": "-4.57%"}, {"molecule": "O=C(O)c1ccccc1OP(=O)(O)O", "ratio activity, negative = inhibition": "-3.39%"}, {"molecule": "CC(C)NC(=O)NC(C)C", "ratio activity, negative = inhibition": "10.6%"}, {"molecule": "CCN(CC)CCNC(=O)c1cc(S(C)(=O)=O)ccc1OC", "ratio activity, negative = inhibition": "2.19%"}, {"molecule": "Cn1cc(S(C)=O)c(=O)c2ccc(F)cc21", "note": "(centres undefined)", "ratio activity, negative = inhibition": "0.335%"}, {"molecule": "O=c1n(CCO)c(=O)n(CCO)c(=O)n1CCO", "ratio activity, negative = inhibition": "4.21% [at 80.4 µM]"}, {"molecule": "CCC(C)C1CCCCC1=O", "note": "(centres undefined)", "ratio activity, negative = inhibition": "20.6%"}, {"molecule": "COC(C)(C)CCCC(C)CC=O", "note": "(centres undefined)", "ratio activity, negative = inhibition": "-2.57%"}]}]}
